Hits are enriched below; roughly 2.3% of the tested compounds scored in any of these assays.
A549 tox-1: kills or reduces viability of A549 cells in Nrf2 counter-screen. 390,000 tested, 0.16% active. A549 ARE-Fluc cells, CellTiter-Fluor viability, 18-24 h. Potency, µM (series often up to 46 µM), inactives show top-dose activity change, negative = cytotoxicity, most hits filed as inhibitors; further: potency means the concentration at half of the fitted maximal effect; on the % scale 0 is the no-effect control and ±100 the full control effect
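Cytotoxicity counterscreen: CellTiter-Fluor fluorescence was measured in A549 ARE_Fluc cells after 18-24 h of compound exposure in a concentration series. The subsequent BugLite luminescent read reports ARE-luciferase activity.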
IL-2 act: activates IL-2 in a cell-based reporter assay; 360,000 tested, 0.065% active; IL-2 activation reporter assay, cell-based qHTS; stimulated with anti-CD3/CD4/CD28 beads; in transgenic mouse T cells; activation, % (series mostly up to about 46 µM); in the data active means activation above about 50%; inconclusive means mostly about 30% to 49%; further: 0% is about no effect
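EGFP and DsRed fluorescence is measured by plate cytometry in unstimulated transgenic mouse T cells exposed to compound for 60 minutes, then stimulated 18 hours at 37 degrees C with anti-CD3/anti-CD4 beads plus anti-CD28.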
Nrf2 ARE act: activators of Nrf2 (ARE) signaling; AREc32 ARE-luciferase reporter (MCF7-derived line), luminescence, 24 h; Potency, µM (series often up to 46.1 µM), inactives show at the highest dose activation, hits mostly activators; 410,000 tested, 0.31% active; AID 624171; further: potency means the concentration at half of the fitted maximal effect; % of control where 0% means no effect; nearly all actives have a fitted effect of over 65% in size
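Each well held 1000 AREc32 cells, which were incubated with compound for 24 hr at 37 deg C after overnight attachment, and ARE reporter activity was quantified by firefly luciferase luminescence.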
Nrf2 block: Nrf2 pathway inhibition; Potency, µM (titrated, usually from 46 µM), for inactives: top-dose activity change, negative = inhibition, actives largely listed as inhibitors; AID 504444; A549 ARE-Fluc reporter, luciferase luminescence, 18-24 h; 360,000 tested, 2.1% active; further: potency means the concentration at half of the fitted maximal effect; on the % scale 0 is the no-effect control and ±100 the full control effect; nearly all actives have a fitted effect of over 60% in size
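Nrf2 function is reported as luminescence of an ARE-controlled luciferase in A549 cells. Compounds were tested at several concentrations, and a CellTiter-Fluor read on the same wells flagged cytotoxicity.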
FLuc counter 3: blocks purified firefly luciferase in Nrf2 counterscreen. shares compounds with Nrf2 block. purified firefly luciferase, luminescence inhibition. Potency, µM (doses to about 57.5 µM), for inactives: at the top dose activity change, negative = inhibition, most hits filed as inhibitors. 1,400 tested, 4% active. AID 720522; further: potency means the concentration at half of the fitted maximal effect; on the % scale 0 is the no-effect control and ±100 the full control effect; nearly all actives have a fitted effect of over 65% in size
Target sequence (P08659 whole entry, looked up): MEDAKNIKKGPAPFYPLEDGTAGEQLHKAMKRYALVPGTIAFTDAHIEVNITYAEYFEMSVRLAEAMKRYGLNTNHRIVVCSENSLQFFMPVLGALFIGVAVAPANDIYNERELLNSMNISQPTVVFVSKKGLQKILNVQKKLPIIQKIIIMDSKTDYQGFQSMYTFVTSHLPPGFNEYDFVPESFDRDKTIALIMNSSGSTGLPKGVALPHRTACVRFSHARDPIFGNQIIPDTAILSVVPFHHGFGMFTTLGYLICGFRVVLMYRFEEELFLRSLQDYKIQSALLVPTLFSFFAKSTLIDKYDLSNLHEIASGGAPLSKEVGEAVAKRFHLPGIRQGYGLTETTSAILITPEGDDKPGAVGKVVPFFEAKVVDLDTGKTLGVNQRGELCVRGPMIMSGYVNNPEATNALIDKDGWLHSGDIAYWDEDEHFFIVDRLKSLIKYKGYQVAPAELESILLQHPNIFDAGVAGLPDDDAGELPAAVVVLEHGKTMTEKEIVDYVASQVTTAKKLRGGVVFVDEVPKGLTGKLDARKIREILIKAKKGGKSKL
A549 tox-2: counter-screen for Nrf2 inhibitors: cytotoxicity in A549 ARE cells; Potency, µM (titrated, usually from 46.1 µM), without a hit: at the highest dose activity change, negative = cytotoxicity, most hits filed as inhibitors; shares compounds with Nrf2 block; A549 ARE-Fluc cells, cytotoxicity counterscreen; AID 720523; 1,400 tested, 2% active;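 further: potency means the concentration at half of the fitted maximal effect; cells exposed to compounds for 18 to 24 hours; on the % scale 0 is the no-effect control and ±100 the full control effect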
Nrf2 ARE inh: confirmation of Nrf2 inhibitors in A549 ARE reporter cells; A549 ARE-firefly luciferase reporter, luminescence; shares compounds with Nrf2 block; Potency, µM (highest dose often 46.1 µM), for inactives: at the highest dose activity change, negative = inhibition, usual class: inhibitors; AID 720524; 1,400 tested, 74% active; further: potency means the concentration at half of the fitted maximal effect; on the % scale 0 is the no-effect control and ±100 the full control effect; nearly all actives have a fitted effect of over 65% in size
* marks the source's active call; other numbers are inactive results; ? = inconclusive; . = no result shown; ! = a repeat was not active; [ ] = another dose, or the depositor's remark. Unless noted, the call rests on the fitted dose curve; in most records, active means well fitted curve in the direction sought with a large enough effect; inconclusive means small, poorly fitted or top-dose-only effect, or another doubt; inactive means no such curve, though single readings can be large; an effect the other way counts as inactive or inconclusive.

SMILES | A549 tox-1 | IL-2 act | Nrf2 ARE act | Nrf2 block | FLuc counter 3 | A549 tox-2 | Nrf2 ARE inh
Cc1cc(F)ccc1NC(=O)Cn1nc(N2CCN(c3ccccc3)CC2)ccc1=O | -14% | . | 0% | -8% | . | . | .
Cc1c(C(=O)N(C)C)sc2c1c(=O)n(-c1ccc(Cl)c(Cl)c1)c(=O)n2CC(=O)Nc1ccc(Br)cc1F | 4% | . | . | 16% | . | . | .
Cc1nn(C)c(C)c1CN(C)S(=O)(=O)c1ccc(F)cc1 | -25% | -2 | 0% | ? | . | . | .
Cc1cc[n+](C(C)C(=O)c2ccc(-c3ccccc3)cc2)cc1 (stereo not given) | -24% | 0 | 5% | 8.2µM* | 3% | -16% | 9.2µM*
Cc1cc(OCC(=O)Nc2ccncc2)cc(C)c1Br | -8% | -2 | 0% | 9.2µM* | -10% | 11% | 8.2µM*
COc1ncccc1C(=O)N1CCCC(N2CCN(c3cccc(Cl)c3)CC2)C1 (stereo not given) | 4% | -5 | 2% | 8.2µM* | -1% | 1% | ?
C[C@]12C=CC(=O)C=C1CC[C@@H]1[C@@H]2[C@@H](O)C[C@@]2(C)[C@H]1CC[C@]2(O)C(=O)COC(=O)CCC(=O)O | -16% | -1 | 0% | 0.046µM* | 5% | -5% | 0.23µM*
CCCc1cc(=O)n2[nH]c(NCc3ccccc3OC)nc2n1 | 9% | . | 10% | 8% | . | . | .
O=C(NCC1CCCO1)C(c1ccncc1)N(Cc1cccs1)C(=O)Cn1nnc(-c2ccc(F)cc2)n1 (stereo not given) | -6% | -2 | 0% | ? | . | . | .
Cc1cc(C)cc(OCC(=O)Nc2ccc(S(=O)(=O)Nc3onc(C)c3C)cc2)c1 | 2% | . | 0% | 4% | . | . | .
COc1ccc(/C=C/C(=O)NC(=S)NCCc2ccc(OC)c(OC)c2)cc1 | ? | 0 | -1% | 7.3µM* | -4% | -13% | 5%
COc1cccc(NC(=O)N(Cc2cn(C)c3ccccc23)C2CCCCC2)c1 | ? | . | 4% | 3.3µM* | -11% | ? | ?
CC(C)(C)c1ccc(-c2noc(CCC(=O)Nc3cccc(Cl)c3)n2)cc1 | 1% | . | -3% | 0.15µM* | ? | 1% | .
Cc1ccc(OCC(=O)Nc2cccc(S(=O)(=O)N3CCCC3)c2)cc1C | . | -4 | 0% | . | . | . | .
N=c1c2c(ccn1CCCCc1ccccc1)Oc1ccc3ccccc3c1C2c1ccccc1 (stereo not given) | -20% | . | . | ? | . | . | .
O=S(=O)(c1cccs1)N1CCN(c2ccc(O)cc2)CC1 | -8% | 2 | 8% | ? | -21% | ? | 1.8µM*
CCN(CC)S(=O)(=O)c1ccc2oc(SCC3CN=C(c4ccc(OC)cc4)S3)nc2c1 (stereo not given) | -27% | -1 | 0% | 6.5µM* | -26% | -12% | ?
COc1ccccc1CNC(=O)CCCN1C(=O)CSc2c1c(C)nn2-c1ccccc1 | -1% | . | -1% | -24% | . | . | .
Cc1ccc(NS(=O)(=O)c2cc3c(cc2-c2ccsc2)NC(=O)CO3)cc1C | 3% | . | . | 10% | . | . | .
COc1cc(NC(=O)c2cccs2)c(OC)cc1NC(=O)CCC(=O)Nc1ccc2ncccc2c1 | -3% | 0 | 0% | 5.8µM* | -13% | 2% | -11%
CCCCOc1ccccc1C1CC(=O)Nc2ccc3ccccc3c21 (stereo not given) | -8% | . | -4% | ? | . | . | .
CCOC(=O)c1cnc2c(ccc3ccccc32)c1Nc1cccc(C(F)(F)F)c1 | 9% | . | 4% | 6% | . | . | .
CC(C)CC(=O)N1CCN(S(=O)(=O)c2ccc(C3CCCCC3)cc2)CC1 | -16% | 0 | -1% | 8.2µM* | 2% | -5% | ?
C=CC[n+]1c(-c2ccc(C)cc2)csc1Nc1ccc(NC(C)=O)cc1 | -13% | 0 | 2% | 6.5µM* | -26% | -8% | 6.5µM*
CCn1c(COc2ccc(Cl)cc2)nnc1SCc1ccc(C#N)cc1 | 1% | -1 | 3% | ? | . | . | .
SMILES | A549 tox-1 | IL-2 act | Nrf2 ARE act | Nrf2 block | FLuc counter 3 | A549 tox-2 | Nrf2 ARE inh
CC(=O)N1CCCc2cc(S(=O)(=O)N(C)CC(=O)Nc3ccc(F)c(Cl)c3)ccc21 | -10% | . | 0% | . | . | . | .
C/C(=N\NC(=O)c1cc(-c2cccs2)nc2ccccc12)c1ccccn1 | ? | -3 | 5% | 2.1µM* | 9.5µM* | -23% | 1.8µM*
CCOC(=O)c1cc2c(=O)n3ccccc3nc2n(CCOC)c1=NC(=O)c1c(-c2c(F)cccc2Cl)noc1C | -20% | 0 | 0% | 6.5µM*! | 0% | -17% | ?
COc1ccc(NS(=O)(=O)c2ccc3[nH]c4c(c3c2)CCCC4)c(OC)c1 | -11% | . | -1% | ? | . | . | .
COc1ccc(OC2CCN(S(=O)(=O)c3ccc(F)cc3)CC2)cc1 | 18% | 1 | 0% | -25% | . | . | .
COc1cccc(CNC(=O)C2CCC(CNS(=O)(=O)c3ccc(Br)s3)CC2)c1 (stereo not given) | -2% | . | 1% | -7% | . | . | .
COc1ccc(NC(=O)/C(C#N)=C/c2c(C)nn(-c3ccc(F)cc3)c2Cl)cc1Cl | 1% | 0 | 3% | -1% | . | . | .
Cc1ccc(SCc2ccc(C(=O)Nc3cccc([N+](=O)[O-])c3)cc2)cc1 | -22% | 1 | 15% | ? | . | . | .
Cc1cc(O)c2c(c1O)C(=O)[C@]13C(=C2O)C(=O)[C@@H]2[C@@H](O)[C@H]1[C@@H]1[C@H](O)[C@H]3C(=O)C3=C(O)c4c(O)cc(C)c(O)c4C(=O)[C@]312 | ? | 0 | 5% | 0.37µM* | ? | ? | 1.2µM*
Cc1ccc(-c2cc(C(=O)OCC(=O)c3ccccc3)c3cccc(Cl)c3n2)cc1 | 3% | . | 2% | ? | . | . | .
O=C(Nc1ncc(Cc2cccc(C(F)(F)F)c2)s1)c1ccc(-c2cccc([N+](=O)[O-])c2)o1 | -26% | 2 | 0% | 2.6µM* | -2% | -1% | 5.2µM*
NC(=O)c1cccc(-c2cnc(N)c(C(=O)c3cccnc3)n2)c1 | ? | 0 | -2% | ? | . | . | .
Cc1cccc(-c2nc3c4c(-c5ccccc5)c(-c5ccccc5)oc4ncn3n2)c1 | 0% | . | 0% | 4% | . | . | .
COc1ccc(NC(=O)C2CCCN2S(=O)(=O)c2ccc3nc(-c4ccccc4)[nH]c3c2)cc1 (stereo not given) | 2% | . | 0% | -4% | . | . | .
Cc1noc2ncnc(N3CCN(c4cccc(C(F)(F)F)c4)CC3)c12 | -1% | . | -1% | 8.2µM* | 2% | -5% | 8.2µM*
